Source: PubChem
This is a sample that favours compounds with a hit; in the whole collection about 4.7% have one here.
HTT promoter inh: inhibits huntingtin promoter activity; HEK293 HTT promoter firefly luciferase reporter, 24 h; Potency, µM (top dose mostly 57.5 µM), most hits filed as inhibitors; 0.93% of 48,000 active; AID 1508623; also: nearly all actives have a fitted effect of over 50% in size
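Quantitative HTS used concentration series of up to 57.5 uM final on HEK293 luciferase reporter cells, 24 h at 37 degrees C. Readout was Dual-Glo firefly luminescence.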
FH mod: Identification of activators of human fumarate hydratase by quantitative high-throughput screening | Fumarate hydratase, mitochondrial (Homo sapiens), P07954 | FH coupled MDH/diaphorase resazurin fluorescence, 15 min | Potency, µM (titrated, usually from 79.9 µM), most hits filed as inhibitors | 0.22% of 54,000 active; also: the screen sought activators but most active calls are inhibition curves; nearly all actives have a fitted effect of over 45% in size
HTT-AS promoter: HTT-AS promoter activation; HEK293 HTT-AS promoter firefly luciferase reporter, 24 h; response scale: percent change from vehicle, -100% = no light; Potency, µM (series often up to 57.5 µM), usual class: activators; 0.24% of 48,000 active; AID 1508624; also: nearly all actives have a fitted effect of over 55% in size
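HEK293 cells carrying firefly luciferase reporters were seeded at 2,500 per well in Opti-MEM and cultured for 24 h. They were then treated with compounds at up to 57.5 uM final for 24 h at 37 degrees C before Dual-Glo luminescence readout.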
NTMT1 inh: NTMT1 methyltransferase inhibition; Q9BV86; NTMT1 MTase-Glo SAH luminescence, purified enzyme; Potency, µM (doses to about 114 µM), most hits filed as inhibitors; 2.5% of 59,000 active; AID 1645870; also: nearly all actives have a fitted effect of over 65% in size
Target sequence (Q9BV86 whole entry, looked up): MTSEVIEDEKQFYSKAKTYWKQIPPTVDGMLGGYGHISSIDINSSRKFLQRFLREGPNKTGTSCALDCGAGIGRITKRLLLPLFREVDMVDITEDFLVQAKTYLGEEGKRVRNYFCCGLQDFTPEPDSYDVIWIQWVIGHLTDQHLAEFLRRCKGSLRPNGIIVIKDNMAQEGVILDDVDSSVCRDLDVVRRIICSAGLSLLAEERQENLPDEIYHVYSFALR
GPR32 ag: agonists of human resolvin D1 receptor DRV1 (GPR32); 2.5% of 48,000 active; O75388; activation, % at 76.9 µM; CHO-K1 GPR32 beta-arrestin PathHunter luminescence, 90 min; zero percent set by DMSO-only wells;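 active = activation of at least 60% and not above a set upper limit, about 1 call in 100 departs from these limits; inconclusive = activation of 40% to 60%, or above that upper limit; inactive = activation under 40%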
Target sequence (O75388 whole entry, looked up): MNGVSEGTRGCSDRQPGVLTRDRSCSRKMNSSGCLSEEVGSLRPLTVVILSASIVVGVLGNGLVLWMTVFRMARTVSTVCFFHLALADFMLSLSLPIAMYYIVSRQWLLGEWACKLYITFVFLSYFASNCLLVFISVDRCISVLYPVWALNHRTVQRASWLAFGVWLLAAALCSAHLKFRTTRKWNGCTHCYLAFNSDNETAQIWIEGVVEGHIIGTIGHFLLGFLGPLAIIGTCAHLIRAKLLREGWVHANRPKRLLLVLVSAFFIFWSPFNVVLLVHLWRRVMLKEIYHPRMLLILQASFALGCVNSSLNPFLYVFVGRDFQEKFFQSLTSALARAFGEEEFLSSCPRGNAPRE
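PathHunter beta-arrestin recruitment in CHO-K1 cells stably expressing ProLink-tagged GPR32. Cells were exposed to compound for 90 min at 37 C, then chemiluminescence was read after 1 h detection at ambient temperature; DMSO served as basal control.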
Each line names hits and unclear results; the compound was inactive in the other large screens; ! = not active in a repeat. Unless noted, calls follow the shape of the dose curve; as a rule, active = well fitted curve in the direction sought with a large enough effect; inconclusive = small, poorly fitted or top-dose-only effect, or another doubt; inactive = no such curve, though single readings can be large; an effect the other way counts as inactive or inconclusive.

COc1ccc(NS(=O)(=O)c2ccc3c(c2)CCN3C(=O)C2CC2)cc1OC	HTT promoter inh 4µM
Cc1cccc(CNc2ccnc(-c3ccccc3C)n2)c1	none (no result: HTT promoter inh, FH mod, HTT-AS promoter, GPR32 ag)
Cc1cc(CN2CCN(c3ccccc3F)CC2)cs1	GPR32 ag 102
CCOc1cccc(NC(=O)C2CC(=O)N(C)C(=Nc3ccc(F)cc3)S2)c1 (centres undefined)	HTT promoter inh inconclusive, FH mod inconclusive, GPR32 ag 78
COc1ccccc1NC(=O)C1=C(C)Nc2nc(SCc3ccccc3F)nn2C1c1ccncc1 (centres undefined)	NTMT1 inh 89µM
CCOc1ccccc1CNCc1cccn1-c1nnc(N2CCN(c3ccccc3)CC2)s1	HTT promoter inh 25µM
O=c1c2cc3c(cc2nc2sc(Nc4ccccc4)nn12)OCO3	HTT-AS promoter inconclusive, NTMT1 inh inconclusive
Fc1ccc(NCc2cccn2-c2nnc(N3CCOCC3)s2)cc1	GPR32 ag 67
CCCCN(CCCC)CC(O)Cn1cc(/C=C/C(=O)c2ccccc2)c2ccccc21 (centres undefined)	GPR32 ag 88
N#Cc1ccc(-c2cccs2)nc1SCC(=O)Nc1cccc(C(F)(F)F)c1	GPR32 ag 82
Cc1nc2c(-c3cnc(N)nc3)nc(N3CCOCC3)nc2n1C(C)C	NTMT1 inh inconclusive (no result: HTT promoter inh, HTT-AS promoter, GPR32 ag)
COc1ccc(OC)c(CNCc2c(C(=O)O)n(Cc3cccc(F)c3)c3cc(OC)ccc23)c1	NTMT1 inh inconclusive
CCCSS/C(CCO)=C(\C)N(C=O)Cc1cnc(C)nc1N	none
Cn1ccc2c(OCC(=O)Nc3ccc(OC(F)(F)F)cc3)cccc2c1=O	HTT promoter inh 20µM
CN1CCc2c(sc3c2C(=O)NC(c2ccc(C(C)(C)C)cc2)N3)C1 (centres undefined)	NTMT1 inh 79µM
COc1cc2ncnc(Nc3ccc(F)c(Cl)c3)c2cc1NC(=O)C=CCN1CCCCC1	none (no result: GPR32 ag)
COc1ccc(CCNC(=O)CCn2c(=O)c3cccn3c3cccnc32)cc1OC	none
CS(=O)(=O)N1CCc2cc(S(=O)(=O)NCc3ccccc3Cl)ccc21	none
Cc1ccc(C(=O)Nc2c(-c3ccccc3)nc3ccccn23)cc1C	none
COc1ccccc1Nc1nn2c(=O)c3ccc(C(=O)NCCc4ccccc4)cc3nc2s1	HTT promoter inh 7.1µM, NTMT1 inh inconclusive
Cc1nn(-c2ccc(F)cc2)c(-n2cccc2)c1C(=O)N1CCN(c2ccc(F)cc2)CC1	HTT promoter inh 28µM, NTMT1 inh inconclusive
CCCn1c(-c2ccc(F)cc2)nc2c(NCCCCN(CC)CC)nc(C)nc21	none (no result: HTT promoter inh, FH mod, HTT-AS promoter, GPR32 ag)
Cc1ccc(NC(=O)CSc2nc(C)c(Cc3ccccc3)c(=O)[nH]2)cc1	GPR32 ag 63
Cc1ccc(C)c(Nc2nn3c(=O)c4cc5c(cc4nc3s2)OCO5)c1	GPR32 ag 63
COc1ccccc1NC(=O)C1=C(C)Nc2nc3ccccc3n2C1c1ccccc1Cl (centres undefined)	none
O=C(NCc1ccccc1)c1ccc(NC(=O)N2CCSc3ncccc32)cc1	NTMT1 inh 89µM
CC1(C)C(N(O)C(=O)Nc2ccc(Cl)cc2)N(c2ccc(Cl)cc2)C(=O)N1CC(=O)N/N=C/C=C/c1ccc([N+](=O)[O-])o1 (centres undefined)	none (no result: HTT promoter inh, FH mod, HTT-AS promoter, GPR32 ag)
Cc1ccc2oc(NC3=NC4(CCCC4)C4=C(CCCC4=O)N3)nc2c1	none (no result: HTT promoter inh, FH mod, HTT-AS promoter, GPR32 ag)
O=C1NC(=O)/C(=C/c2ccc3c(c2)OCO3)S1	FH mod 32µM (no result: HTT promoter inh, HTT-AS promoter, GPR32 ag)
O=C(COc1ccc(F)cc1)OCc1cc(=O)n2nc(C3CC3)sc2n1	GPR32 ag 97
CN(C)S(=O)(=O)c1ccc(C(=O)NC2CC(=O)N(c3ccc4c(c3)OCCO4)C2)cc1 (centres undefined)	NTMT1 inh 89µM
COc1cc2c(Nc3ccc(Cl)c(Cl)c3F)ncnc2cc1OCC1C[C@@H]2CN(C)C[C@@H]2C1 (some centres undefined)	NTMT1 inh 11µM (no result: HTT promoter inh, HTT-AS promoter, GPR32 ag)
O=C(Cc1ccc(Cl)cc1)Nc1ccc2nn(-c3ccccc3)nc2c1	GPR32 ag 85
COc1ccc(NCc2cccn2-c2nnc(N3CCCCCC3)s2)cc1	HTT promoter inh inconclusive
COc1ccc(N2CCN(S(=O)(=O)c3ccc(F)c(C(=O)Nc4ccccc4Cl)c3)CC2)cc1	HTT promoter inh inconclusive, GPR32 ag 91
CCOc1ccc(CCNC(=O)c2c(C)oc3ncn(CC(C)C)c(=O)c23)cc1	none
Cc1ccc(C)c(NC(=O)N2CCN(C(=O)c3nsc4ccccc34)CC2)c1	HTT promoter inh inconclusive
COc1ccc(-c2cc(C(F)(F)F)nc(NCc3ccccc3)n2)cc1	FH mod inconclusive
O=C(O)/C=C/c1cc2c(cc1O[C@@H]1O[C@H](CO)[C@@H](O)[C@H](O)[C@H]1O)OCO2	none (no result: HTT promoter inh, HTT-AS promoter, GPR32 ag)
Cc1ccc(-n2ncc3c(NC4CCCC4)ncnc32)cc1	HTT promoter inh inconclusive, GPR32 ag 112
COc1ccc(S(=O)(=O)N2CCC(c3nnc(-c4ccccc4C)o3)CC2)c(OC)c1	HTT promoter inh inconclusive
COc1cc(S(=O)(=O)NCCc2c(C)[nH]c3ccccc23)c(C)cc1C	GPR32 ag 78
Nc1ccc2nc(-c3ccc(O)cc3)sc2c1	HTT-AS promoter inconclusive, NTMT1 inh 32µM
Cc1cc(OCC(=O)N2CCC(c3nc4ccccc4s3)CC2)ccc1Cl	HTT promoter inh inconclusive, FH mod inconclusive, GPR32 ag 78
COc1ccc(Nc2cc(C)nc(-n3nc(C)cc3C)n2)cc1Cl	HTT promoter inh 13µM
Cn1c(-c2ccc(S(=O)(=O)N3CCCC3)cc2)csc1=Nc1ccc(Cl)c(Cl)c1	HTT promoter inh 5µM, NTMT1 inh inconclusive
CCC(=O)N1CCc2cc(CNS(=O)(=O)c3ccc(C(C)C)cc3)ccc21	GPR32 ag 109
COc1cccc(CNC(=O)Nc2cn(CC(C)C)c(=O)c3ccccc23)c1	FH mod inconclusive
CCCCCCC[N+](CC)(CC)CCCCc1ccc(Cl)cc1	HTT promoter inh inconclusive, NTMT1 inh inconclusive, GPR32 ag 87
COc1ccc2nc(NC(=O)c3nc(S(=O)(=O)Cc4ccc(C)cc4)ncc3Cl)sc2c1	none
CC(C)C(=O)Nc1cccc(C(F)(F)F)c1	GPR32 ag 61
Cc1nc(Nc2n[nH]c3c2CN(C(=O)NC(CN(C)C)c2ccccc2)C3(C)C)c2sccc2n1 (centres undefined)	none (no result: HTT promoter inh, HTT-AS promoter, GPR32 ag)
Cn1cnc2c(=O)oc3ccc(S(=O)(=O)N4CCN(c5ccccc5F)CC4)cc3c21	none (no result: HTT promoter inh, FH mod, HTT-AS promoter, NTMT1 inh)
Cc1ccc(C(C)(C)C)c(OCC(=O)NCCc2nc3ccccc3[nH]2)c1	GPR32 ag 61
